Inconclusive results are not listed. Activity calls are given as the source filed them. Calls follow the shape of the dose curve; as a rule, active = well fitted cell-killing curve with a large enough effect; inconclusive = small, poorly fitted or top-dose-only effect, or effect the other way; inactive = no such curve, though single readings can be large or run the other way.
Legend:
[1] = Quantitative High-Throughput drug screen in 47 multiple myeloma cell lines against the NCATS MIPE library collection: XG6_PLB cell viability assay (AID 1919865); details: XG6 myeloma viability, CellTiter-Glo ATP luminescence, 48 h; series mostly up to 45.8 µM; also: nearly all actives have a fitted effect of over 40% in size
Method in brief: (§1)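 Myeloma cells (500/well) treated with MIPE 4.0 compounds for 48 h at 37 °C, 5% CO2. Viability read as ATP via CellTiter-Glo luminescence after 5 min at RT; DMSO-only wells = 100%, media-only = 0% viability.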

[2] = Quantitative High-Throughput drug screen in 47 multiple myeloma cell lines against the NCATS MIPE library collection: XG1_PLB cell viability assay (AID 1919866); details: CellTiter-Glo ATP, 48 h; series mostly up to 45.8 µM; also: nearly all actives have a fitted effect of over 35% in size
Method in brief: as §1

[3] = Quantitative High-Throughput drug screen in 47 multiple myeloma cell lines against the NCATS MIPE library collection: VP6_DJ cell viability assay (AID 1919867); details: ATP luminescence, 48 h; series mostly up to 45.8 µM; also: nearly all actives have a fitted effect of over 40% in size
Method in brief: as §1

[4] = Quantitative High-Throughput drug screen in 47 multiple myeloma cell lines against the NCATS MIPE library collection: PE2_PLB cell viability assay (AID 1919869); details: PE2_PLB myeloma cells viability, ATP luminescence, 48 h; series mostly up to 45.8 µM; also: nearly all actives have a fitted effect of over 35% in size
Method in brief: as §1

[5] = Quantitative High-Throughput drug screen in 47 multiple myeloma cell lines against the NCATS MIPE library collection: KMS11_JCRBsus cell viability assay (AID 1919873); details: KMS11 myeloma viability, CellTiter-Glo ATP luminescence, 48 h; series mostly up to 45.8 µM; also: nearly all actives have a fitted effect of over 50% in size
Method in brief: as §1

[6] = Quantitative High-Throughput drug screen in 47 multiple myeloma cell lines against the NCATS MIPE library collection: KMS28BM_JCRB cell viability assay (AID 1919874); details: CellTiter-Glo ATP, 48 h; series mostly up to 45.8 µM; also: nearly all actives have a fitted effect of over 35% in size
Method in brief: as §1

[7] = Quantitative High-Throughput drug screen in 47 multiple myeloma cell lines against the NCATS MIPE library collection: RPMI8226_ATCC cell viability assay (AID 1919871); details: RPMI8226 myeloma viability, CellTiter-Glo ATP luminescence, 48 h; series mostly up to 45.8 µM; also: nearly all actives have a fitted effect of over 30% in size
Method in brief: as §1

[8] = Quantitative High-Throughput drug screen in 47 multiple myeloma cell lines against the NCATS MIPE library collection: OPM2_DSMZ cell viability assay (AID 1919872); details: OPM2 myeloma viability, CellTiter-Glo ATP luminescence, 48 h; series mostly up to 45.8 µM; also: nearly all actives have a fitted effect of over 30% in size
Method in brief: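 Steps: seed 500 cells per well; pin-transfer MIPE 4.0 library; incubate 48 h at 37C, 5% CO2, humidified; add CellTiter-Glo, 5 min room temperature; read luminescence.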

[9] = Quantitative High-Throughput drug screen in 47 multiple myeloma cell lines against the NCATS MIPE library collection: PCM6_Riken cell viability assay (AID 1919870); details: CellTiter-Glo ATP, 48 h; series mostly up to 45.8 µM; also: nearly all actives have a fitted effect of over 30% in size
Method in brief: as §1

[10] = Quantitative High-Throughput drug screen in 47 multiple myeloma cell lines against the NCATS MIPE library collection: UTMC2_PLB cell viability assay (AID 1919868); details: CellTiter-Glo ATP luminescence, 48 h; viability (% of DMSO control): at 45.8 µM (top of the series); also: nearly all actives have a fitted effect of over 55% in size
Method in brief: as §1

Measured: Potency
Potency is read from the fitted curve at half-maximal effect.

Cc1cc(-c2ncc(CC(=O)Nc3ccc(-c4cnccn4)cn3)cc2C)ccn1
active: [1] 14.8 µM | [2] 16.6 µM | [3] 18.7 µM | [4] 18.7 µM | [5] 1.87 µM
inactive: [6]

Cc1cc(OCCCS(C)(=O)=O)cc(C)c1-c1cccc(COc2ccc3c(c2)OC[C@H]3CC(=O)O)c1
active: [1] 23.5 µM | [2] 16.6 µM | [3] 2.35 µM | [7] 18.7 µM | [5] 18.7 µM

Fc1ccc(CNc2ncnc3ccc(F)cc23)cc1
active: [1] 14.8 µM | [2] 4.69 µM | [3] 5.9 µM | [7] 5.26 µM | [8] 2.96 µM

C[C@@H]1[C@H](O)[C@@H](C)C=CC=CC=CC=CC=CC=CC=C[C@H](O[C@@H]2O[C@H](C)[C@H](O)[C@H](N)[C@@H]2O)C[C@@H]2O[C@](O)(C[C@@H](O)C[C@@H](O)[C@H](O)CC[C@@H](O)C[C@@H](O)CC(=O)O[C@H]1C)C[C@H](O)[C@@H]2C(=O)O
active: [2] 2.96 µM | [3] 3.72 µM | [9] 3.32 µM
inactive: [1]

CC(O)=C(C#N)C(=O)Nc1ccc(C(F)(F)F)cc1
active: [1] 18.7 µM | [2] 16.6 µM | [10] 33.2 µM | [4] 8.33 µM | [9] 20.9 µM | [7] 6.62 µM
inactive: [8]

C[C@@H]1C[C@H]2[C@@H]3CCC4=CC(=O)C=C[C@]4(C)[C@@]3(F)[C@@H](O)C[C@]2(C)[C@@]1(O)C(=O)CO
active: [7] 0.0166 µM | [5] 0.0132 µM
not listed: [3]
inactive: all other assays above

COc1cc(CNC(=O)CCCCC=CC(C)C)ccc1O
active: [1] 13.2 µM
not listed: [4] | [7] | [10]
inactive: all other assays above

COc1cc([C@H]2Oc3cc([C@H]4Oc5cc(O)cc(O)c5C(=O)[C@H]4O)ccc3O[C@H]2CO)ccc1O
active: [1] 14.8 µM | [2] 16.6 µM | [3] 11.8 µM | [5] 7.43 µM | [6] 10.5 µM

CN1C(=O)C[C@H](C(=O)N[C@@H](Cc2cnc[nH]2)C(=O)N2CCC[C@@H]2C(N)=O)NC1=O
inactive: [7]
active: [1] 10.5 µM | [2] 10.5 µM | [3] 10.5 µM

COc1ccc2cc1Oc1ccc(cc1)C[C@H]1c3cc(c(OC)cc3CCN1C)Oc1c(OC)c(OC)cc3c1[C@H](C2)N(C)CC3
inactive: [8]
active: [1] 14.8 µM | [2] 10.5 µM | [3] 11.8 µM | [7] 6.62 µM | [5] 14.8 µM

CC(C)=CCCC(C)=CCCC(C)=CCCC(C)=CCCC(C)=CCCC(C)=CCCC(C)=CCCC(C)=CCCC(C)=CCO
not listed: [3]
inactive: all other assays above

O=c1[nH]c(=O)n([C@H]2C[C@@H](O)[C@@H](CO)O2)cc1I
inactive: [1] | [2] | [3] | [4] | [6]
active: [5] 2.09 µM

COC(=O)[C@H](c1ccccc1Cl)N1CCc2sccc2C1
not listed: [3]
inactive: all other assays above

O=C(Nc1cccc2c(=O)cc(-c3nn[nH]n3)oc12)c1ccc(OCCCCc2ccccc2)cc1
inactive: [8]
active: [1] 26.4 µM | [2] 26.4 µM | [10] 14.8 µM | [4] 26.4 µM | [5] 23.5 µM

CC[C@H](C)C(=O)O[C@H]1C[C@H](O)C=C2C=C[C@H](C)[C@H](CC[C@@H](O)C[C@@H](O)CC(=O)O)[C@H]21
not listed: [3] | [5] | [6]
inactive: all other assays above

CO[C@H]1C=CO[C@@]2(C)Oc3c(C)c(O)c4c(O)c(c(C=NN5CCN(C)CC5)c(O)c4c3C2=O)NC(=O)C(C)=CC=C[C@H](C)[C@H](O)[C@@H](C)[C@@H](O)[C@@H](C)[C@H](OC(C)=O)[C@H]1C
not listed: [3] | [5]
inactive: all other assays above

CC[C@H](C=C[C@@H](C)[C@H]1CC[C@H]2[C@@H]3CC=C4C[C@@H](O)CC[C@]4(C)[C@@H]3CC[C@]12C)C(C)C
inactive: [10] | [7] | [8]
active: [1] 1.02 µM | [2] 1.02 µM | [4] 0.0575 µM | [9] 0.575 µM | [5] 5.12 µM

CC[C@H]1OC(=O)[C@H](C)[C@@H](O[C@H]2C[C@@](C)(OC)[C@@H](O)[C@H](C)O2)[C@H](C)[C@@H](O[C@@H]2O[C@H](C)C[C@H](N(C)C)[C@H]2O)[C@](C)(O)C[C@H](C)C(=NOCOCCOC)[C@H](C)[C@@H](O)[C@]1(C)O
active: [7] 4.69 µM
not listed: [3] | [5] | [6]
inactive: all other assays above

O=C1C(CCC(O)c2ccc(F)cc2)C(c2ccc(O)cc2)N1c1ccc(F)cc1 (centres undefined)
inactive: [2] | [8] | [5] | [6]
active: [1] 2.09 µM | [3] 3.32 µM

O=C(O)CCC=CCC[C@@H]1[C@H](N2CCCCC2)[C@@H](O)C[C@@H]1OCc1ccc(-c2ccccc2)cc1
not listed: [3] | [6] | [9]
inactive: all other assays above

CCNC(=O)Nc1ccc(Oc2ncnc(N)c2C=NOC)cc1Cl
active: [1] 4.18 µM | [2] 2.96 µM | [3] 3.72 µM | [7] 18.7 µM

N#CC1(c2cccc(C(=O)Nc3cc(Oc4ccc5nc(NC(=O)C6CC6)sc5n4)ccc3F)c2Cl)CC1
active: [1] 1.48 µM | [2] 2.35 µM | [3] 5.9 µM | [9] 14.8 µM

CN1CCN(c2ncc(-c3cc(Cl)cc(Cl)c3Cl)c(N)n2)CC1
inactive: [10] | [7]
active: [1] 7.43 µM | [2] 7.43 µM | [4] 10.5 µM

CCCCC(C=O)NC(=O)C(CC(C)C)NC(=O)OCc1ccccc1 (centres undefined)
active: [8] 14.8 µM
inactive: [1] | [2] | [3] | [9]

O=C(Nc1ncc(SCCN2CCCC2)s1)[C@]1(c2ccc(S(=O)(=O)C3CC3)cc2)C[C@@H]1C1CCCCC1
active: [1] 10.5 µM | [2] 8.33 µM | [3] 9.35 µM | [9] 8.33 µM | [7] 23.5 µM | [5] 7.43 µM | [6] 8.33 µM

C=CC[N+]1([C@H]2C[C@H]3[C@@H]4CC[C@H]5C[C@H](O)[C@@H](N6CCOCC6)C[C@]5(C)[C@@H]4CC[C@]3(C)[C@H]2OC(C)=O)CCCC1
not listed: [3] | [7]
inactive: all other assays above

O=C(c1ccc(C(=O)N2CCC(N3CCCC3)CC2)c(Nc2ccccc2)c1)N1CCC(N2CCCC2)CC1
inactive: [1] | [2] | [10] | [4] | [5]

CCN1CCC(n2cc(CNc3cc(Cl)c4ncc(C#N)c(Nc5ccc(F)c(Cl)c5)c4c3)nn2)CC1
active: [1] 14.8 µM | [2] 23.5 µM | [9] 20.9 µM | [7] 16.6 µM | [5] 20.9 µM

Cc1cnc(-c2cc(N3CCN(C(=O)CCS(C)(=O)=O)CC3)ncc2Cl)c(C)c1
inactive: [9] | [7] | [8]
active: [1] 14.8 µM | [2] 16.6 µM

CC(C)c1c(C(=O)Nc2ccccc2)c(-c2ccccc2)c(-c2ccc(F)cc2)n1CC[C@H](O)C[C@@H](O)CC(=O)O
active: [1] 18.7 µM | [2] 13.2 µM | [4] 11.8 µM | [9] 16.6 µM | [7] 10.5 µM | [5] 10.5 µM

CNC1[C@H](O)C(O[C@@H]2C(O)C(O[C@H]3O[C@H]([C@@H](C)NC)CC[C@H]3N)[C@@H](N)C[C@H]2N)OC[C@]1(C)O (some centres undefined)
inactive: [1] | [9] | [8] | [6]
active: [2] 18.7 µM

O=C1CCCC(=O)C1C(=O)c1ccc(C(F)(F)F)cc1[N+](=O)[O-]
inactive: [1] | [2] | [4] | [9] | [6]

NC(=O)c1noc([C@H](CCCC2CCCCC2)CC(=O)NO)n1
inactive: [6]
active: [1] 23.5 µM | [2] 16.6 µM | [4] 18.7 µM | [9] 16.6 µM | [7] 10.5 µM | [8] 20.9 µM

COc1ccc(-c2nc3ccc(C4=NNC(=O)CC4C)cc3[nH]2)cc1 (centres undefined)
not listed: [3] | [6] | [10]
inactive: all other assays above

C[C@]12C=CC(=O)C=C1CC[C@@H]1[C@@H]2[C@@H](O)C[C@@]2(C)[C@@H]1CC[C@]2(O)C(=O)CO
active: [7] 0.187 µM | [5] 0.0935 µM
not listed: [3] | [10]
inactive: all other assays above

Cc1ccc(C2=Nc3ccc(Cl)cc3OC2)cc1
active: [1] 7.43 µM | [9] 7.43 µM | [7] 1.87 µM
inactive: [2] | [4] | [8] | [6]

Source: PubChem BioAssay (NCATS)
